Test [1] can be described thus: HepG2 liver cancer cell viability effects, profiling panel, resazurin fluorescence, 24 h, PK04 Diversity Set (AID 1172). Also: test concentration not given here. Particulars: higher = more signal. On the technique in general: Resazurin is reduced to fluorescent resorufin, in cell work by metabolically active cells.
Test [2] is described as follows: basal S. cerevisiae growth modulation, no modifier, primary screen, OD600, strain BY4716, 24 h, basal condition (AID 1173). The following applies: OD600, 24 h, higher = more signal, called active from +8 up or from −8 down.
The nature of test [3]: MM1S myeloma cell viability, profiling panel, resazurin fluorescence, basal, 24 h, PK04 Diversity Set (AID 1174).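 Also: MM1S multiple myeloma cell line; test concentration not given here.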 Particulars: higher = more signal, called active from +8 up or from −8 down.
The target of test [4] is Dihydroorotate dehydrogenase (quinone), mitochondrial (Plasmodium falciparum (isolate 3D7)) (UniProt Q08210). Briefly: PfDHODH enzyme inhibitors, primary screen, biochemical, C-terminal His tag, absorbance 600 nm (AID 1175).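 Also: recombinant parasite enzyme with a five histidine tag at its C terminus; test concentration not given here.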 The following applies: DCIP absorbance 600 nm, higher = more signal, called active from +8 up or from −8 down.
Sequence of Dihydroorotate dehydrogenase (quinone), mitochondrial (Plasmodium falciparum (isolate 3D7)) (Q08210 whole entry, looked up): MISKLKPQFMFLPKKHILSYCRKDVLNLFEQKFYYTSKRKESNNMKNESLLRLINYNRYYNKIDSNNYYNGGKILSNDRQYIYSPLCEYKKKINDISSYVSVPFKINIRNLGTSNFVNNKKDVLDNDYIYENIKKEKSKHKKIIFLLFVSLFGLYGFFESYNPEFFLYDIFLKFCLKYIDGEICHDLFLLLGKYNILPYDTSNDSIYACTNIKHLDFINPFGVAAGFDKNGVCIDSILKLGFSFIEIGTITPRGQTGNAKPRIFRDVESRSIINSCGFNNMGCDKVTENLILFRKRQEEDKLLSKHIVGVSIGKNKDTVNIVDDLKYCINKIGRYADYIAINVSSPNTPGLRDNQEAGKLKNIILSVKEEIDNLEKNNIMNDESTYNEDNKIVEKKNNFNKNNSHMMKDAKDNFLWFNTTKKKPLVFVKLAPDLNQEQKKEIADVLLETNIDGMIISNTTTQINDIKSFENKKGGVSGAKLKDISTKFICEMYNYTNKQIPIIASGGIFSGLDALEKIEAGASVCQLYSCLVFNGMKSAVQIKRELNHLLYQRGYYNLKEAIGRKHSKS
Test [5] in a line: P. aeruginosa biofilm formation inhibitors, primary screen, strain PAO1, LB-PBS medium, absorbance 600 nm (AID 1176). Also: test concentration not given here. Particulars: P. aeruginosa PAO1 growth/biofilm, A600, 12 h; higher = more signal.
A short description of test [6]: S. cerevisiae RM11-1a growth modifiers, primary screen, strain RM11-1a, OD600, basal, 24 h (AID 1177).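 Also: cultures grown under basal conditions with no added stressor; test concentration not given here.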 Particulars: OD600, 24 h, higher = more signal, called active from +8 up or from −8 down.
A short description of test [7]: E. coli acrAB mutant growth effects, primary screen, E. coli filamentation inducers, strain DRC39, OD650, 24 h (AID 1178).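 Also: growth measured as culture turbidity by optical density at 650 nm; test concentration not given here.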 The following applies: higher = more signal, called active from +8 up or from −8 down.
Test [8] is described as follows: E. coli acrAB mutant growth effects, primary screen, E. coli filamentation inducers, strain DRC39, OD650, 48 h (AID 1179).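 Also: screen aims at cell division blockers that make cells filament.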 The following applies: E. coli DRC39 delta-acrAB growth, higher = more signal, called active from +8 up or from −8 down.
Test [9] is described as follows: RPMI8226 myeloma cell viability, profiling panel, resazurin fluorescence, basal, 24 h, PK04 Diversity Set (AID 1180).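 Also: RPMI8826 multiple myeloma cell line at 5000 cells per well; test concentration not given here.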 Particulars: higher = more signal.
Test [10] concerns the target E3 ubiquitin-protein ligase XIAP (Homo sapiens) (UniProt P98170). The test is described as follows: XIAP binders, primary screen, biophysical, small-molecule microarray, fluorescence 635 nm (AID 1181).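 Also: score merges 667 nm emission and signal to noise over triplicate slides.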 Particulars: small-molecule microarray binding, higher = more signal.

Activity calls are given as the source filed them. Unless noted, no rule for the calls is given here.

Sequence of E3 ubiquitin-protein ligase XIAP (Homo sapiens) (P98170 whole entry, looked up): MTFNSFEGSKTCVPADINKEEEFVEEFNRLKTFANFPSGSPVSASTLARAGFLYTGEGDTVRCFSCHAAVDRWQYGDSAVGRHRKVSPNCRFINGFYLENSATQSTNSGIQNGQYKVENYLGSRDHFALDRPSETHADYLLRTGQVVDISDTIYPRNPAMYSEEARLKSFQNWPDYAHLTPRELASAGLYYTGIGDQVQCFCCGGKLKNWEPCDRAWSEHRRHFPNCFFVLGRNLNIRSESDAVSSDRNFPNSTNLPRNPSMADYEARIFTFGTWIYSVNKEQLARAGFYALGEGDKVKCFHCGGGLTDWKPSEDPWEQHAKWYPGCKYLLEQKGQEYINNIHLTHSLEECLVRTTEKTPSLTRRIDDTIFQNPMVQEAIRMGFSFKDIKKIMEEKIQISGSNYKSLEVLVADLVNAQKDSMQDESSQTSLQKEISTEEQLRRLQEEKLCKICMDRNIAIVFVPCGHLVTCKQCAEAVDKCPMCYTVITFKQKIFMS

For `CCOC(=O)[C@H](Cc1ccccc1)NC(=O)CCC1CC(OC(=O)NCCc2ccc(F)cc2)CC2(CCCC(COC(=O)NCc3ccccc3)O2)O1` (stereo not given in full), the z-score was 0.567 in test [1]; -0.298 (inactive) in test [2]; 0.159 (inactive) in test [3]; 0.013 (inactive) in test [5]; 0.694 (inactive) in [6]; 0.321 (inactive) in [7]. Also, the z-score in [8] was -0.158 (inactive); in test [9], -0.0066. The composite z-score in test [4] is -0.447 (inactive); in test [10] it was -0.0525.

Turning to `O=C(NN=C1C[C@@H](O)[C@@H](O)[C@@H]2[C@@H]3C(=O)N(Cc4ccccc4)C(=O)[C@@H]3CC[C@@H]12)OCc1ccccc1`, the z-score in test [1] is 0.348; in test [2] it was -1.17 (inactive); in test [3], 0.0873 (inactive); in test [5], 0.352 (inactive); in test [6], -0.139 (inactive); in test [7], 0.851 (inactive). For the same compound, the values for the z-score in [8] and in test [9] were 0.279 (inactive) and 0.131, respectively. In addition, the results for the composite z-score in [4] and in [10] were -1.65 (inactive) and -0.0344, respectively.

Take `COc1ccc(O[C@H]2C=C[C@@H](c3ccccc3)O[C@@H]2COC(=O)CCC(C)=NOC(C)CN2CCCc3nc(C)c(C)cc32)cc1` (stereo not given in full): the z-score was 1.21 in test [1]; -0.729 (inactive) in test [2]; -0.317 (inactive) in [3]; -0.336 (inactive) in [5]; 1.37 (inactive) in test [6]; 1.09 (inactive) in [7]. The z-score in [8] is 0.129 (inactive); in [9] it was 0.757. For the same compound, the composite z-score was -0.154 (inactive) in test [4] and -0.127 in test [10].

With `CCOC(=O)C1=NO[C@@]2(C=C(Br)C3(OCCCO3)[C@H]3O[C@H]32)C1`, the z-score in test [1] is -0.68; in [2], -0.303 (inactive); in [3] it was -0.227 (inactive); in [5], 0.356 (inactive); in [6] it was 0.227 (inactive); in test [7], 0.58 (inactive). The values for the z-score in test [8] and in test [9] were 0.643 (inactive) and -0.249, respectively. The figures for the composite z-score in test [4] and in test [10] were 0.552 (inactive) and 0.0657, respectively.

`O=c1n(Cc2cc3c(cc2Cl)OCO3)c(=O)n2n1CC[C@@H]1C(=NOCc3ccccc3)[C@H]3O[C@H]3[C@@H](O)[C@@H]12`: the z-score in [1] is -0.0806; in [2], -1.61 (inactive); in test [3] it was -0.595 (inactive); in [5] it was 0.14 (inactive); in [6], -1.8 (inactive); in test [7], -0.485 (inactive). Besides, the results for the z-score in test [8] and in test [9] were -0.628 (inactive) and -1.02, respectively. The composite z-score in [4] was -1.22 (inactive); in [10] it was -0.0365.

Consider `COC(=O)[C@H](C)NC(=O)CCC1CC(OC(=O)NCc2ccc3c(c2)OCO3)CC2(CCCC(COC(=O)NCC(c3ccccc3)c3ccccc3)O2)O1` (stereo not given in full), for which the z-score in test [1] was 0.0245; in [2], -1.23 (inactive); in test [3], 0.177 (inactive); in test [5], -0.895 (inactive); in [6], 0.0477 (inactive); in [7], -0.341 (inactive). Besides, the z-score in [8] was 0.532 (inactive); in test [9] it was -0.0511. The composite z-score in test [4] was -2.67 (inactive); in [10], -0.0734.

For `O=C1CCCC(C2=CCCCC2=O)C1` (stereo not given), the z-score is -0.575 in [1]; 0.0749 (inactive) in [2]; -1.83 (inactive) in [3]; 0.663 (inactive) in test [5]; 0.541 (inactive) in [6]; 0.998 (inactive) in test [7]. The z-score was 0.524 (inactive) in test [8] and -1.01 in test [9]. Moreover, the composite z-score is 0.153 (inactive) in test [4] and 0.197 in test [10].

For the compound `CC(C)(C)N1C(=O)[C@H]2[C@H]3[C@H](O)[C@H](O)CC(=O)[C@@H]3CC[C@H]2C1=O`, the z-score in test [1] was -0.0291; in test [2] it was -0.693 (inactive); in [3] it was -0.0757 (inactive); in test [5], 0.27 (inactive); in test [6] it was -0.736 (inactive); in [7], -0.268 (inactive). Also, the results for the z-score in test [8] and in test [9] were -0.653 (inactive) and -0.0415, respectively. The composite z-score is -0.251 (inactive) in test [4] and -0.177 in test [10].

On to `O=C1C[C@@H](O)[C@@H](O)[C@@H]2[C@@H]3C(=O)N(c4cccc(Oc5ccccc5)c4)C(=O)[C@@H]3CC[C@H]12`, for which the z-score in test [1] was 0.0515; in test [2] it was 0.251 (inactive); in [3], 0.0257 (inactive); in [5] it was -0.601 (inactive); in [6] it was 0.132 (inactive); in test [7], -0.539 (inactive). The z-score in [8] was -0.389 (inactive); in [9] it was 0.0381. In addition, the composite z-score in test [4] is 0.0371 (inactive); in [10] it was -0.0448.

For `COCCNC(=O)OCC1CCCC2(CC(OC(=O)NCc3ccc4c(c3)OCO4)CC(CCC(=O)N[C@@H](C)C(=O)OC)O2)O1` (stereo not given in full), the z-score in [1] is 0.752; in test [2] it was -0.433 (inactive); in test [3], -0.0741 (inactive); in [5], -0.282 (inactive); in test [6], 0.715 (inactive); in test [7] it was 0.311 (inactive). The z-score in test [8] was -0.49 (inactive); in test [9], 0.528. Also, the composite z-score in test [4] was 0.209 (inactive); in [10], -0.173.

On to `COc1ccc(O[C@@H]2[C@H](O)CO[C@H]2C=Cc2ccccc2)cc1`, for which the z-score is -1.03 in test [1]; -4.4 (inactive) in [2]; -0.0321 (inactive) in [3]; 0.83 (inactive) in [5]; -1.85 (inactive) in test [6]; 0.988 (inactive) in test [7]. Besides, the z-score is -0.741 (inactive) in [8] and -0.473 in test [9]. The composite z-score in test [4] was -1.24 (inactive); in test [10] it was -0.113.

Source of the values: PubChem BioAssay.
